Measurements taken from PubChem BioAssay AID1645879 (National Center for Advancing Translational Sciences (NCATS), 2021).
Inconclusive results are not listed. Where a call stands in place of a potency, no number is given. The source made the active and inactive calls. The call rests on the fitted dose curve; in most records, active means well fitted inhibition curve with a large enough effect; inconclusive means small, poorly fitted or top-dose-only effect; inactive means no such curve, though single readings can be large or run the other way.

Assay: Counterscreen qHTS assay for inhibitors of N-terminal methyltransferase 1 (NTMT1): SPKRIA Counterscreen Assay
Conditions: biochemical qHTS; series mostly up to 99.2 µM
From the text: Assay Submitter (PI): Rong Huang Ph.D,
Purdue University, West Lafayette, IN 47907
The N-terminal methytransferase 1 is the first methyltransferase that methylates protein alpha-N-amines and plays an important role in regulating cell mitosis, chromatin interactions and DNA repair. It is observed to be over-expressed in various cancer patient tissues like malignant melanoma and colorectal cancer tissues. Knockdown of NTMT1 in cancer cells causes cell mitotic defects and enhances sensitivity to DNA damaging chemotherapeutics. […] These critical cellular processes in which NTMT1 is implicated, coupled with emerging links to cellular dysfunction, strengthen the inference that NTMT1 is a compelling novel anticancer target. Progress have been made in understanding the molecular properties of NTMT1 and the biological consequences of protein alpha-N-terminal methylation, but there are no specific small molecule probes available for NTMT1 to fully characterize its MTase activity. To address this unmet need, a panel of assay is created and established to enable quantitative high-throughput screening (qHTS) for novel, potent, and selective small molecule NTMT1 inhibitors. Two orthogonal qHTS that use different reagents (ThioGlo vs. MTaseGlo) are developed for primary robotic screening against the NCATS chemical library of more than 400,000 small molecules. Identified inhibitors are reacquired, validated, and further characterized.
MTaseGlo Assay is a luminescence screen that measure the activity of methyltransferases based on the reaction product S-adenosyl homocysteine (SAH). The substrate SAM is converted to SAH upon enzyme activation. MTase-Glo reagent and detection solution convert SAH to ATP and measure the light from the luciferase reaction. Nicotinamide N-methyltransferase (NNMT) is a cystolic enzyme that catalyzes the transfer of a methyl group from the co-factor SAM onto the substrate, nicotinamide (NA) to form 1-methyl-nicotinamide (MNA) and SAH. NNMT MTaseGlo assay is used as a counterscreen to evaluate selectivity of identified inhibitors.
SPKRIA and Ac-RCC-10 control is provided by the Huang laboratory.
PROTOCOL TABLE; SEQUENCE No. (e.g., 1, 2, 3, etc.); […] (e.g., Cells, Incubation, Reagent, etc.); VALUE; DESCRIPTION
1; Reagent; 3 uL; dispense assay buffer.
2; Compound; 23 nL; pin compounds and control into the assay plate.
3; Time; 15 min; room temperature incubation.
4; Reagent; 1 uL; dispensed [4x] substrate or buffer.
5; Time; 30 min; incubate at room temperature.
6; Reagent; 1 uL; dispense MTase-Glo Reagent (R).
7; Time; 30 min; incubate at room temperature.
8; Reagent; 5 uL; dispense [1x] MTase-Glo Detection Solution to allow for ADP to be converted to ATP.
9; Centrifugation; 1,000 RPMs; assay plates were centrifuged.
10; Incubation; 30 min; room temperature.
11; Detection; Luminescence; ViewLux plate reader (clear filter, 10 second exposure).
NOTES (numbers refer to Sequence numbers above; values are from representative experiments)
1; Dispense the assay buffer into Greiner 1536-well black / solid bottom assay plate (Greiner Bio One, Monroe, NC).
2; Pin control inhibitor Ac-RCC1-10 at a final concentration range of 234 nM to 143 uM using a Wako Pin Tool (Wako Automation USA) equipped with a 1536-slotted pin array (Wako Automation, Richmond, VA). Pin compound library into the assay plates (columns 5 - 48) at a final concentration range of 97 nM to 250 uM.
3; Incubate the assay plates at room temperature.
4; Dispense 1 uL of substrate SPKRIA solution (final concentration 1 uM) or 1 uL buffer was added to the wells bringing the final assay volume to 4uL. The assay plate was covered with metal lids.
5; Incubate the assay plate at room temperature.
6; Dispense 1 uL of 5x MTase-Glo Reagent in the assay plate.
7; Incubate at room temperature to allow for SAH to be converted to ADP
8; Dispense 5 uL of 5x MTase-Glo Detection Solution in the assay plate to allow for ADP to be converted to ATP.
9; Assay plates were centrifuged for 15 seconds.
[…]

SMILES	Potency
CN(C)CCC=C1c2ccccc2C=Cc2ccccc21	inactive
O=C(c1ccc(/C=C/c2n[nH]c3ccccc23)cc1)N1CCNCC1	inactive
Cc1cc(C)nc(NC(=S)N2CCN(c3ccccn3)CC2)c1	inactive
Cc1cc2c(s1)c1cnn(Cc3cccc(F)c3)c(=O)c1n2C	inactive
Cc1cccc(C(=O)Nc2sc3c(c2C(=O)O)CCCC3)c1	50.1 µM (active)
Cc1ccc(-n2ncc3c(NCCO)ncnc32)cc1Cl	31.6 µM (active)
COc1ccc(C(=O)Nc2onc3c2CCCC3)cc1	inactive
Nc1ccc2nc(-c3ccc(O)cc3)sc2c1	44.7 µM (active)
O=c1cc(-c2ccccc2)oc2ccc(O)cc12	31.6 µM (active)
Oc1ccc(Cl)cc1Nc1nc2ccccc2n2cnnc12	inactive
O=C(Nc1nc2c(s1)CCCC2)c1ccccc1F	39.8 µM (active)
CC(C)(C)c1ccc(-c2csc(N3CCC(C(N)=O)CC3)n2)cc1	inactive
COc1cc2c(cc1O)CC[C@H]1[C@@H]2CC[C@]2(C)[C@H](O)CC[C@@H]12	50.1 µM (active)
Cc1c(Cl)cccc1Nc1nn2c(=O)c3ccccc3nc2s1	inactive
CC(C)=CCC/C(C)=C/CC/C(C)=C/CSc1ccccc1C(=O)O	inactive
Cc1ccc(Nc2ncnc3c2cnn3-c2ccccc2)c(C)c1	7.94 µM (active)
Cc1ccc(-n2ncc3c(NCCCN(C)C)ncnc32)cc1Cl	44.7 µM (active)
Cc1c(Cl)ccc2sc(N3CCN(C(=O)C4CC4)CC3)nc12	inactive

SMILES	Potency
COc1cccc(/C=C/c2nc(C#N)c(NCCN(C)C)o2)c1	inactive
CN1CCCN=C1/C=C/c1cccs1	inactive
O=C(O)c1ccc(-c2noc(-c3cccc(Cl)c3)n2)cc1	inactive
CC(C)c1ccc(Nc2ncnc3c2nc2n3CCCC2)cc1	50.1 µM (active)
Cc1ccc2nc(-c3ccc(O)cc3)c(Nc3ccc(Cl)cc3)n2c1	inactive
O=C(Nc1ccc2c(c1)CCC2)Nc1nnc(-c2ccncc2)s1	inactive
COc1cc(C)c(/C=C/C(C)=C/C=C/C(C)=C/C(=O)O)c(C)c1C	inactive
CC(=O)Nc1sc2c(c1-c1nc3ccccc3s1)CNC2	inactive
O=c1cc(-c2ccccc2)oc2ccccc12	112 µM (active)
COc1cc(/C=C\c2ccc(O)cc2)cc(OC)c1	inactive
Oc1cccc(Nc2cc(-c3ccccc3)ncn2)c1	39.8 µM (active)
COc1ccc(Nc2ncnc3sc4c(c23)CCCC4)cc1	20 µM (active)
CN(C)C(=O)c1ccc(-c2cc[nH]c(=O)c2N)cc1	inactive
CC(=O)Nc1sc2c(c1-c1ccc3scnc3c1)CCNC2	inactive
Cc1ccnc(NC(=S)N2CCNCC2)c1	inactive
CCC1(C)CC(=O)NC1=O (stereo not given)	inactive
CC(C)CCNc1ncnc2c1cnn2-c1cccc(Cl)c1	22.4 µM (active)
